# This is a sample that favours compounds with a hit; in the whole collection about 1.8% have one here.
# KAT2A inh – qHTS Assay for Inhibitors of GCN5L2; Potency, µM (doses to about 58.9 µM), without a hit: at the highest dose activity change, negative = inhibition, hits mostly inhibitors; GCN5L2 HAT assay, ThioGlo1 CoA-SH fluorescence; 390,000 compounds, 0.21% hits; AID 504327, 2011; also: % is scaled to controls: 0 for no effect and ±100 for the full control effect
#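 Titration-based screen in which CoA formation is detected via maleimide probe ThioGlo1 (50uM) turning fluorescent on thiol reaction; substrates H3(1-25) 75uM and acetyl-CoA 70uM, GCN5L2 20nM, 20 min incubation at room temperature.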
# GLP-1R agonist – qHTS of GLP-1 Receptor Agonists; Glucagon-like peptide 1 receptor (Homo sapiens), P43220; HEK293 GLP-1R CRE-luciferase, luminescence, 4-6 h; cells express a hypersensitive GLP-1R form; Potency, µM (titrated, usually from 45.6 µM), for the others: at the highest dose activation, hits mostly activators; 380,000 compounds, 0.007% hits; also: % of control where 0% means no effect
# Target sequence (P43220 whole entry, looked up): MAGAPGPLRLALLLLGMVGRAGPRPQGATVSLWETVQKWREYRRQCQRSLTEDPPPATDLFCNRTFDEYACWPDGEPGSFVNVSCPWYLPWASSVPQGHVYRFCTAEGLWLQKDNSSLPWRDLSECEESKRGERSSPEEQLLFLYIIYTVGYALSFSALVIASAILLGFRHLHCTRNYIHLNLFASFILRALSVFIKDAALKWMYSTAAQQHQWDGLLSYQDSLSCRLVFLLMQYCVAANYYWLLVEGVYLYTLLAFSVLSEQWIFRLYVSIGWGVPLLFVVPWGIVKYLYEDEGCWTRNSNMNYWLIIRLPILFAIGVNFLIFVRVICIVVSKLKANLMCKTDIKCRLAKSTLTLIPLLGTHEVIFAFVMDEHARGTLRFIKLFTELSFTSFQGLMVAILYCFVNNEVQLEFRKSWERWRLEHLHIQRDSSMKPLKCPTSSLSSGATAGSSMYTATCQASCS
# RGS4 inh – Inhibitors of Regulator of G Protein Signaling (RGS) 4: qHTS; Regulator of G-protein signaling 4 (Homo sapiens), P49798; AID 504845, 2011; 390,000 compounds, 0.039% hits; Potency, µM (doses to about 114 µM), for the others: top-dose activity change, negative = inhibition, usual class: inhibitors; Transcreener GDP fluorescence polarization, RGS4-accelerated GTP hydrolysis; also: % is scaled to controls: 0 for no effect and ±100 for the full control effect; nearly all actives have a fitted effect of over 75% in size
# Target sequence (P49798 whole entry, looked up): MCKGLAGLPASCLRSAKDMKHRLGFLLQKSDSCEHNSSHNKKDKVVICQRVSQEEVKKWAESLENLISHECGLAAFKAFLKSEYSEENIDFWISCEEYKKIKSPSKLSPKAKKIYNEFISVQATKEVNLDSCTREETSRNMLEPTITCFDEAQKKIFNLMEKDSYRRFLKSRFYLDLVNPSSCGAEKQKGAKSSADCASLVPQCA
#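 MLSMR compounds (23 nl, pin-transferred) preincubated 10 min at room temperature with a 500nM (2x) first reagent, then RGS4 at 900nM (2x) plus Transcreener GDP mix added; fluorescence polarization (620/688 nm) read before and after 90 min at 30 °C.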
# PTHR1 ag – qHTS for PTHR1 Agonists: Primary Screen. Parathyroid hormone/parathyroid hormone-related peptide receptor (Homo sapiens), Q03431. HEK293 GP2 PTHR1 cells, GloSensor cAMP luminescence, 1 h. Potency, µM (highest dose often 115 µM), without a hit: top-dose activation, most hits filed as activators. 410,000 compounds, 0.075% hits; also: nearly all actives have a fitted effect of over 55% in size
#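 HEK-293-derived GP2 cells expressing PTHR1 and a GloSensor cAMP reporter, 3,000/well, plated overnight, given luciferin plus IBMX (each 0.5 mM as added) for 1 h at 37 °C, then compound for 1 h at 37 °C. Luminescence was read after 15 min at room temperature.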
# GLP1R inv ag – qHTS of GLP-1 Receptor Inverse Agonists (Inhibition Mode); Glucagon-like peptide 1 receptor (Homo sapiens), P43220; HEK293 GLP-1R CRE-luciferase, luminescence, 24 h; GLP-1R form is constitutively active; Potency, µM (doses to about 38.3 µM), for the others: at the highest dose activity change, negative = inhibition, actives largely listed as inhibitors; 410,000 compounds, 1.6% hits; also: % is scaled to controls: 0 for no effect and ±100 for the full control effect; nearly all actives have a fitted effect of over 55% in size
#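 Stable HEK293 clone (constitutively active GLP-1R + cAMP-response luciferase); 200 cells/uL plated, 12 h pre-culture, compound 24 hr, 37 deg C/5% CO2; detection reagent 12 min RT; luminescence.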
# GLP1R cytotox – qHTS of GLP-1 Receptor Inverse Agonists: Cytotox Screen; HEK293 cAMP-luciferase reporter cells, luminescence, 24 h; Potency, µM (top dose mostly 38.3 µM), for inactives: top-dose activity change, negative = inhibition, actives largely listed as inhibitors; 410,000 compounds, 0.13% hits; AID 624418, 2012;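 also: loss of luciferase light is scored as toxicity; % is scaled to controls: 0 for no effect and ±100 for the full control effect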
#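 Here, cytotoxicity is scored as loss of luminescence. The MLSMR collection was tested on cells seeded in medium containing 10% Nu serum, with a 24 hr compound exposure preceded by 12 hours of culture.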
# Active calls of the source: *; i = inactive; u = inconclusive; x = no result given; [ ] = another dose, or the depositor's remark. Calls follow the shape of the dose curve; as a rule, active = well fitted curve in the direction sought with a large enough effect; inconclusive = small, poorly fitted or top-dose-only effect, or another doubt; inactive = no such curve, though single readings can be large; an effect the other way counts as inactive or inconclusive. Potency is read from the fitted curve at half-maximal effect.
SMILES,KAT2A inh,GLP-1R agonist,RGS4 inh,PTHR1 ag,GLP1R inv ag,GLP1R cytotox
C[C@@H](O)C(N)C(=O)O (stereo not given in full),-19.2%,x,x,x,x,x
Cc1ccc(NC(=S)NNc2ccc([N+](=O)[O-])cc2S(=O)(=O)Nc2ccccc2C(=O)O)cc1C,u,-28.3%,-52.7%,i,1.0%,-22.8%
CCc1cc(=S)n2c([nH]c3ccccc32)c1C#N,28.2µM*,-1.6%,u,-11.8%,3.2%,134.7%
Cc1cccc(N2CCN(C(=O)c3cccc(S(=O)(=O)N4CCOCC4)c3)CC2)c1C,0.9%,-3.5%,-20.4%,-25.7%,u,-2.2%
O=C(NCCc1cccs1)c1ccc(Cl)c(Cl)c1,1.1%,11.5%,6.6%,-26.4%,u,2.0%
Cc1nn(-c2nc3ccccc3n2Cc2ccccc2)c2c1C(=O)CC(C)(C)C2,x,-4.4%,-42.2%,i,2.24µM*,-14.3%
Cc1c(N=C/C=C2\N(C)c3ccccc3C2(C)C)c(=O)n(-c2ccccc2)n1C,-7.8%,0.8%,17.0%,-11.8%[57.5 µM],u,2.24µM*
O=C1CC(N(Cc2cccs2)C(=O)Nc2ccccc2)C(=O)N1c1ccc(Cl)cc1 (stereo not given),-22.0%,-28.5%,-33.6%,i,8.91µM*,-15.6%
O=C(CN1CCC(n2nnc3cc(C(F)(F)F)ccc32)CC1)Nc1ccc2c(c1)CCC2,-8.5%,1.2%,0.7%,-19.6%[57.5 µM],4.47µM*,2.9%
Cc1cccc(NC(=O)c2oc3ccc(S(=O)(=O)N4CCCCC4)cc3c2C)c1C,-5.7%,x,32.9%,-61.1%,-3.3%,8.2%
COc1cc(C(=O)NCCOc2cc(C)cc(C)c2)cc(OC)c1OC,6.9%,6.3%,15.7%,i,u,-14.9%
O=C(CCC(=O)c1ccccc1)Nc1ccc(F)c(Cl)c1,-5.1%,x,12.7%,i,-5.1%,-6.2%
N/C(=N\OC(=O)COc1ccc(Br)cc1Cl)c1ccccn1,-3.9%,-5.6%,7.6%,-20.0%,10µM*,65.0%
Cc1cccc(CN2CCN(C(=O)c3cccc4ccccc34)CC2)c1,-17.4%,9.7%,-18.0%,-13.5%,u,-11.7%
CC(C)CCCN1C(N(C)C)=NC[C@@H]1Cc1ccccc1,-2.6%,2.8%,-12.0%,-2.2%,-19.3%,0.0%
CCc1cccc(CC)c1NC(=O)CSc1nnc(C2CC2)n1C,-1.1%,6.5%,9.0%,-0.2%,7.0%,9.5%
CC(C)(C)c1cc(Cl)ccc1OCCn1ccnc1,-12.6%,0.6%,-5.1%,-1.3%,u,-13.0%
FC(F)(F)c1nc(N2CCCC2)ncc1-c1nnnn1-c1ccc(Cl)cc1,-11.9%,-0.6%,-39.7%,-19.3%[57.5 µM],7.08µM*,-25.5%
CCCC(=O)Nc1c(I)cc(I)c(C[C@H](CC)C(=O)O)c1I,1.0%,6.6%,x,x,x,x
O=c1[nH]c2c(s1)C(c1ccccc1)C1C3CCC(C3)C1S2 (stereo not given),-18.7%,-0.2%,-15.4%,-23.5%[57.5 µM],6.31µM*,41.4%
CCC(Cc1c(I)cc(I)c(O)c1I)C(=O)O (stereo not given),22.4µM*,14.4%,x,x,x,x
COc1ccc2[nH]cc(CCNC(=S)NCCc3ccccc3)c2c1,-7.8%,12.2%,-23.4%,-3.0%,8.91µM*,u
CC(NC(=O)c1ccco1)c1nc(-c2ccc(C(C)(C)C)cc2)no1 (stereo not given),-5.5%,19.3%,33.5%,-10.1%,10µM*,-21.1%
O=C(O)c1sccc1Oc1ccc(NS(=O)(=O)c2ccccc2)cc1,-26.1%,8.6%,8.5%[56.9 µM],-10.7%,9.3%,0.7%
O=C(c1cc([N+](=O)[O-])ccc1N1CCCCC1)N1CCc2ccccc21,0.8%,7.5%,-9.9%,-26.1%,2µM*,u
SMILES,KAT2A inh,GLP-1R agonist,RGS4 inh,PTHR1 ag,GLP1R inv ag,GLP1R cytotox
O=C(COc1cccc(C(F)(F)F)c1)Nc1cccc(S(=O)(=O)NC2=NCCCCC2)c1,x,-0.8%,-3.1%,i,u,-9.4%
CC(CNC(=O)c1cnn(-c2ccc(F)cc2)c1-n1cccc1)c1ccccc1 (stereo not given),-5.8%,10.7%,-5.2%,-86.1%,10µM*,2.2%
CCC(CC)C(=O)Nc1nnc(S(=O)(=O)N2CCCCCC2)s1,-16.9%,16.0%,-4.2%,-8.3%,7.94µM*,-2.5%
CCCCNC(=S)NC(=O)c1ccc([N+](=O)[O-])cc1,-3.2%,0.6%,24.6%,-12.7%,u,u
Cc1c(C(=O)Nc2ccccc2)cnn1-c1ccccc1,x,0.5%,-41.2%,-33.1%,u,-24.8%
CC1c2[nH]c3ccccc3c2CCN1C(=O)Nc1ccccc1 (stereo not given),-4.9%,-16.1%,-35.4%,-19.5%,u,7.2%
CC1(C)S[C@@H]2[C@H](NC(=O)[C@H](N)c3ccccc3)C(=O)N2[C@@H]1C(=O)OCOC(=O)[C@@H]1N2C(=O)C[C@@H]2S(O)(O)C1(C)C,x,0.4%,x,x,x,x
O=C(CN1C(=O)CSc2ccc(S(=O)(=O)N3CCCCC3)cc21)NCc1ccccc1Cl,-8.7%,-4.1%,-20.2%,i,2.51µM*,-18.2%
N#Cc1nc(-c2ccco2)oc1N1CCCC1,-1.6%,-3.0%,-5.7%,i,29.3%,-5.0%
O=C(OC1C[C@@H]2CC3C[C@H](C1)N2CC3=O)c1c[nH]c2ccccc12 (stereo not given in full),-4.5%,-2.5%,x,x,x,x
O=C(C=C=Nc1ccccc1)C(=O)N=C=Cc1ccccc1,-7.8%,0.3%,-9.4%,-26.4%,u,12.6µM*
Cc1occc1-c1nnc(SCC(=O)NC2CCCC2)n1-c1ccccc1,1.4%,0.4%,-26.9%,i,11.2µM*,-3.6%
COc1ccc(N(CC(=O)N2CCc3ccccc32)S(=O)(=O)c2c(C)nn(C)c2C)cc1,-0.4%,2.1%,6.5%,-13.4%,-5.9%,6.4%
CC(C)=C[C@H]1C[C@H](C)[C@H]2CC[C@H](C)c3c(O[C@@H]4OC[C@@H](O)[C@H](O)C4O)c(O)c(C)c1c32 (stereo not given in full),-4.6%,1.4%,-8.4%,-16.6%,10µM*,-25.0%
O=C(CSc1ncnc2c1cnn2CCc1ccccc1)Nc1cccc(C(F)(F)F)c1,-6.9%,-23.3%,10.1%,-19.6%[57.5 µM],7.94µM*,-29.9%

# Screens: PubChem, National Center for Advancing Translational Sciences (NCATS)
